# Assay outcomes from PubChem BioAssay.
# Hits are enriched below; roughly 0.5% of the tested compounds scored in any of these assays.
# E coli growth-1 – counter-screen for AddAB inhibitors: E. coli growth inhibition; inhibition, % at 11.9 µM; E. coli V3065 growth, OD600 absorbance, 18 h; 330,000 compounds, 0.27% hits; AID 449728;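 active means inhibition above the campaign's mean inhibition across all tested compounds plus 3 SD, cut at about 9.9% in these data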;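 further: uninfected addAB+ strain grown without phage in ampicillin broth; 0% = DMSO wells and 100% = ciprofloxacin 0.95 µg/ml wells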
# phage Ecoli inh – E. coli growth loss with phage present; growth absorbance; inhibition, % at 11.9 µM; 360,000 compounds, 0.26% hits; AID 651602; in the data active means inhibition above about 11%
# Tat transport – E. coli Tat transport inhibition; AID 488895; 340,000 compounds, 0.036% hits; E. coli MC4100 TorA-mCherry Tat export, fluorescence; inhibition, % at 10 µM;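 active means mean replicate inhibition at least 50% and at least half of replicates individually reaching 50%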;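 further: exported cargo escapes ClpAP degradation while cytoplasmic cargo is degraded and loses fluorescence; 0% = median of neutral control wells and 100% = median of NaSCN control wells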
# AddAB inh – less growth of phage-infected E. coli with AddAB | 330,000 compounds, 0.29% hits | AID 435030 | E. coli expressing H. pylori AddAB, absorbance growth | inhibition, % at 11.9 µM; in the data active means inhibition above about 12%;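 further: 0% = vehicle wells of infected cells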
# E coli growth-2 – E. coli growth inhibition; Escherichia coli growth, OD600, 23 h; hits give low values; OD600 absorbance (no concentration beside the values); 330,000 compounds, 0.21% hits; AID 1053175;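 active means OD600 absorbance below the run mean of sample wells minus 3.6 SD, in any replicate, cut at about 0.56 in these data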
# AddAB confirm – growth loss of T4-infected E. coli expressing H. pylori AddAB, confirmed; shares compounds with AddAB inh; E. coli V3065 expressing H. pylori AddAB, T4 phage, OD; T4 phage with gene 2 nonsense mutations; inhibition, % at 11.9 µM; 880 compounds, 64% hits; AID 488942;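 active means mean inhibition above a set limit taken from the earlier primary screen, cut at about 13% in these data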;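 further: higher means less bacterial growth since AddAB block lets phage replicate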
# RecBCD counter – counter-screen: growth loss of RecBCD+ E. coli with mutant T4 phage; shares compounds with AddAB inh; E. coli V66 + mutant T4 phage, OD growth; inhibition, % at 11.9 µM; 880 compounds, 73% hits;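 active means mean inhibition above the mean of solvent-only control wells plus 3 SD, cut at about 4% in these data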;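 further: optical density read after an 18 h incubation at 37 °C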
# Bact viability – counter-screen: bacterial growth inhibition | shares compounds with AddAB inh | bacterial viability, absorbance (AddAB counterscreen) | inhibition, % at 11.9 µM | 880 compounds, 35% hits; in the data active means inhibition above about 25%
# RecBCD conf – confirmation: growth loss of phage-infected RecBCD+ E. coli (RecBCD inhibitor screen) | shares compounds with phage Ecoli inh | inhibition, % at 11.9 µM | E. coli V66 + T4 2- phage, growth OD | AID 651982 | 890 compounds, 45% hits;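 active means mean inhibition over triplicates exceeding the hit threshold derived in the original primary screen, cut at about 11% in these data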
# Ecoli viability – inhibits E. coli viability, flagging RecBCD hits as nonselective; inhibition, % at 11.9 µM; absorbance (OD) growth; 890 compounds, 29% hits; AID 651983; shares compounds with phage Ecoli inh; in the data active means inhibition above about 20%;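 further: E. coli strain V66 grown with compound alone and no phage infection; 0% = bacteria with DMSO vehicle only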
# AddAB phage OD – growth loss of phage-infected AddAB E. coli, RecBCD counter-screen | E. coli expressing H. pylori AddAB + T4 phage, OD growth; gene 2 mutant T4, recBCD-deleted host | 890 compounds, 45% hits | inhibition, % at 11.9 µM | AID 651984 | shares compounds with phage Ecoli inh;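 active means mean inhibition above the solvent-only control wells' mean plus 3 SD, cut at about 22% in these data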;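 further: higher means less bacterial growth from phage killing when AddAB is blocked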
# Active calls of the source: *; x = no result given.
SMILES,E coli growth-1,phage Ecoli inh,Tat transport,AddAB inh,E coli growth-2,AddAB confirm,RecBCD counter,Bact viability,RecBCD conf,Ecoli viability,AddAB phage OD
COc1cccc(-c2cnc(C(O)c3cc(F)cc(Cl)c3)[nH]2)c1 (configuration not stated),x,8,x,x,x,x,x,x,x,x,x
C[C@H]1[C@H](NC(=O)C(=NOC(C)(C)C(=O)O)c2csc(N)n2)C(=O)N1S(=O)(=O)O,99*,100*,-9,100*,x,100*,99*,101*,98*,99*,101*
O=C(N/N=C/c1ccc([N+](=O)[O-])o1)c1ccc(O)cc1,97*,23*,-29,98*,x,96*,24*,78*,17*,21*,98*
CCOc1ccc(NC(=O)c2ccc(NC(=O)c3cn4c5c(c(N6CCN(C)CC6)c(F)cc5c3=O)OCC4C)cc2)cc1 (configuration not stated),97*,99*,88*,95*,0.067*,100*,100*,99*,103*,104*,104*
CCC(=O)NC(c1ccc(Cl)cc1Cl)c1ccc2cccnc2c1O (configuration not stated),22*,22*,1,20*,x,20*,19*,19,15*,17,27*
CCn1cc(C(=O)NCc2ccccc2)c(=O)c2cc(F)c(N3CCN(C(=O)c4ccco4)CC3)cc21,6,1,0,8,0.56,x,x,x,x,x,x
Cc1nc2ccccc2c(=O)n1/N=C/c1ccc([N+](=O)[O-])o1,8,x,x,9,x,x,x,x,x,x,x
O=C(N/N=C/c1ccc(O)cc1O)C(=O)N/N=C/c1ccc(O)cc1O,30*,22*,3,28*,x,22*,24*,21,19*,21*,29*
CC1CCC(NC(=O)C2CC(O)CN2S(=O)(=O)c2ccc([N+](=O)[O-])cc2)CC1 (configuration not stated),1,2,7,1,0.67,x,x,x,x,x,x
Cc1ccc(-c2nc3c(Cl)cc(Cl)cc3c(=O)n2O)cc1,15*,12*,-6,12*,0.63,16*,14*,8,3,6,12
O=c1[nH]cc(O)c(=O)[nH]1,-1,3,9,4,0.75,x,x,x,x,x,x
CCOC(=O)c1c(N=Cc2cccc([N+](=O)[O-])c2O)sc2c1CCC2,x,x,x,x,0.67,x,x,x,x,x,x
CCC(=O)NC(c1cc(Cl)c2cccnc2c1O)C(C)C (configuration not stated),17*,18*,-3,15*,0.66,4,12*,5,5,8,13
O=C(NNC(=S)NC(=O)c1ccccc1[N+](=O)[O-])c1ccccc1O,17*,13*,-6,17*,0.44*,11,14*,16,2,6,14
Cc1ccccc1N(Cc1ccccc1F)S(C)(=O)=O,-3,0,-7,1,0.71,x,x,x,x,x,x
O=C(CNC(=O)C(c1ccccc1)c1ccccc1)NN=Cc1cccc(O)c1,x,x,x,x,0.7,x,x,x,x,x,x
CCOc1nc(C)cc(C)c1S(=O)(=O)c1ccc(Cl)cc1,-1,2,-1,-1,0.7,x,x,x,x,x,x
Cc1ccc(-n2cccc2C(=S)N=P(N(C)C)(N(C)C)N(C)C)cc1,1,0,-1,1,0.65,x,x,x,x,x,x
CC(/C=C/C=C/c1ccccc1)=NNC(=O)CNc1ccc(C)cc1,x,x,x,x,0.67,x,x,x,x,x,x
CCn1cc(C(=O)NCc2ccc3c(c2)OCO3)c(=O)c2cc(F)c(N3CCN(C)CC3)cc21,98*,16*,10,99*,0.043*,102*,29*,101*,18*,20,102*
CCCCOC(=O)c1ccc(NC(=S)N2CCN(c3ncc4c(=O)c(C(=O)O)cn(CC)c4n3)CC2)cc1,4,3,2,3,0.65,x,x,x,x,x,x
O=S(c1cc(Cl)cc(Cl)c1O)c1cc(Cl)cc(Cl)c1O,x,10,x,x,x,x,x,x,x,x,x
Nc1nc(=S)c2ncn(C3OC(CO)C(O)C3O)c2[nH]1 (configuration not stated),30*,17*,-12,25*,0.52,74*,27*,54*,32*,38*,55*
c1ccc(-c2cc(CSc3nc4ccccc4[nH]3)on2)cc1,26*,18*,-50,24*,0.7,23*,17*,14,12*,15,17
COc1ccc(NC(=O)Cn2cc(C(=O)c3ccco3)c3ccccc32)cc1,18*,18*,-4,16*,0.64,13*,13*,15,8,12,16
SMILES,E coli growth-1,phage Ecoli inh,Tat transport,AddAB inh,E coli growth-2,AddAB confirm,RecBCD counter,Bact viability,RecBCD conf,Ecoli viability,AddAB phage OD
O=C(NCc1nnc2c(C(F)(F)F)cc(Cl)cn12)c1ccc2c(c1)OCO2,-2,0,-2,3,0.67,x,x,x,x,x,x
O=C1Nc2ccc(Br)cc2C1(O)c1ccccc1 (configuration not stated),-1,3,0,2,0.68,x,x,x,x,x,x
O=C(Nc1ccc(Cl)c(C(F)(F)F)c1)C1CC=CC2CCN(C3CC3)C(=O)C21 (configuration not stated),x,x,x,x,0.68,x,x,x,x,x,x
O=C(CSc1nnc(-c2cccnc2)o1)Nc1ccc(F)cc1,x,4,x,x,x,x,x,x,x,x,x
C[C@@H]1CN([C@@H](C)CO)S(=O)(=O)c2ccc(Br)cc2O[C@@H]1CN(C)Cc1ccccn1,x,2,x,x,x,x,x,x,x,x,x
COc1ccc(-c2oc3c(OC)c(OC)c(OC)c(O)c3c(=O)c2OC)cc1OC,8,12*,3,13*,0.7,8,4.1*,6,4,6,5
Cc1cn([C@H]2C[C@H](N=[N+]=[N-])[C@@H](CO)O2)c(=O)[nH]c1=O,100*,97*,39,100*,x,100*,71*,100*,97*,93*,101*
COc1ccc(C(=O)Nc2ccc(N3CCCCCC3)cc2)cc1S(=O)(=O)N1CCOCC1,-1,3,-6,0,0.68,x,x,x,x,x,x
CCOc1ccc(NC(=O)Cn2cc(C(=O)c3ccco3)c3ccccc32)cc1,14*,12*,2,13*,0.63,10,9.7*,12,7,11,5
